In PubChem BioAssay AID952 (NMMLSC, 2007):
Hit rate of the full screen: of about 190,000 compounds, about 45 (0.02%) were called active. Cut-off read from the data, not from the text of the source: active = inhibition above about 40%. The list is a sample of the results.

molecular target: Bcl-2-like protein 2 (Homo sapiens) (UniProt Q92843); assay: Bcl-W/Bim complex disruptors – biochemical, multiplexed, bead-based flow cytometry, primary screen (AID 952); conditions: Bim peptide-Bcl-W binding, at 10 µM, stronger effect = higher value;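 note: 0% = bound tracer without compound and 100% = peptide blocker; higher means less fluorescent Bim peptide bound to Bcl-W beads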
Sequence (Q92843 whole entry, looked up): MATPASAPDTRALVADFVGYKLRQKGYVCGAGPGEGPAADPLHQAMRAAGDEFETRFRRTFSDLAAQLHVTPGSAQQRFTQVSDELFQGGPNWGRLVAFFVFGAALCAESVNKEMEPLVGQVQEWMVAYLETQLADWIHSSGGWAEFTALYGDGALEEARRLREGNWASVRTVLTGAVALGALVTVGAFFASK

inhibition, inactive:
COCC(C)n1c(C)cc(C(=O)CSc2cc(C)c3ccccc3n2)c1C (stereo not drawn) -6%
O=C(c1cccs1)n1nc(NCc2ccccc2)nc1NCc1ccccc1 0%
Cc1ccc(NCc2n[nH]c(=S)n2-c2ccccc2)cc1Cl 0%
Cc1cc2nc(C(F)(F)F)cc(-c3cccs3)n2n1 0%
O=C1Oc2ccccc2C(=O)/C1=C/c1ccccc1O 0%
Cc1ccc(/C=C/C(=O)Nc2cc(S(=O)(=O)N3CCCCCC3)ccc2OCC(F)(F)F)o1 -2%
Cc1ccc(C2CC(c3cccc(NS(C)(=O)=O)c3)=NN2S(C)(=O)=O)cc1 (stereo not drawn) -1%
COCCn1c(=O)[nH]c(=O)c2cc(C(=O)c3cc(OC)ccc3O)cnc21 -3%
CC1(C)CC(=O)C=C(N2CCOCC2)C1 -2%
Cc1cc(OCCCC(=O)NCCN2C(=O)S/C(=C\c3cccnc3)C2=O)ccc1Cl -3%
O=C(N/N=C/c1ccc(OCc2ccccc2)cc1)c1ccc(O)cc1 0%
CC(C)C(O)C1CCN(Cc2nc(Cc3ccccc3Cl)no2)CC1 (stereo not drawn) 1%
CSc1ccc(/C=C/C(=O)NC23CC4CC(CC(C4)C2)C3)cc1 -2%
CN1CCN(/N=C/c2ccc(-c3ccc([N+](=O)[O-])cc3)o2)CC1 3%
Cc1ccnc(NC(=O)CCCOc2ccccc2)c1 -1%
Cc1ccc(CCCOC(=O)C[N+]2(C)CCCC2)cc1 3%
COc1ccc(-c2csc3ncnc(Oc4ccc5c(C)cc(=O)oc5c4)c23)cc1 -9%
CCn1c(SCc2ccccc2)nc2c(c1=O)SCC2 -2%
CCOC(=O)C1=C(CN2CCCCCC2)NC(=O)NC1c1cccc([N+](=O)[O-])c1 (stereo not drawn) -2%
FC(F)Oc1ccccc1NC(=S)Nc1cccc(Cl)c1Cl -3%
CCC(C)NC(=O)c1ccc(N2CCC3(CC2)OCCO3)c([N+](=O)[O-])c1 (stereo not drawn) -1%
C=C(C)C1CC=C(C)/C(=N\NC(=O)CNc2ccccc2OC)C1 (stereo not drawn) 0%
NCCCC[C@@H]1NC(=O)[C@H](CCC(=O)O)NC(=O)c2cc([N+](=O)[O-])cc(I)c2NCC[C@@H](C(N)=O)NC1=O 2%
Cc1nnc(SCC(=O)N2CCOCC2)[nH]c1=O -4%
OCCC1CN(Cc2ccc(Oc3ncccn3)cc2)CCN1CCc1ccccc1 (stereo not drawn) -3%
Cc1[nH]c2ccccc2c1/C=N\NC(=O)Cn1nnc(-c2ccccc2)n1 -6%
CCOC(=O)C1=NOC(Cn2cc(C(C)=O)c(=O)[nH]c2=O)C1 (stereo not drawn) -3%
CN(C)c1ccc(Nc2c3c4c(cccc4n(C)c2=O)C(=O)c2ccccc2-3)cc1 14%
C1CC1Cc1noc(CN2CCN(CC3CC3)CC2)n1 -3%
COC(=O)c1nn(-c2cccc(Cl)c2)ccc1=O 1%
O=C(CC1C(=O)NCCN1CC(c1ccccc1)c1ccccc1)NCCc1cn[nH]c1 (stereo not drawn) -4%
O=C(CCN1C(=O)c2ccccc2C1=O)NCCCn1ccnc1 0%
Cc1cc(C)c2c(n1)sc1c(=O)n(-c3ccccc3)c(=O)[nH]c12 -3%
Cc1ccccc1NS(=O)(=O)CCCCC(Cl)(Cl)Cl 0%
COc1ccc(NS(=O)(=O)c2ccc(NC(=O)c3ccc(N(C)S(C)(=O)=O)cc3)cc2)cc1 -8%
CCc1ccc(-n2c(SCc3cc(=O)n4cc(Br)ccc4n3)nc3[nH]ncc3c2=O)cc1 -4%
COCCNC(=O)C(c1ccc(O)cc1)N(C(=O)CCC(=O)Nc1nccs1)c1ccc(C)cc1 (stereo not drawn) -3%
O=C(CN1CCN(S(=O)(=O)c2ccc(Br)cc2)CC1)Nc1ccccc1C(=O)c1ccccc1 -9%
O=C(NCC1COc2ccccc2O1)C1(c2ccccc2)CCCC1 (stereo not drawn) -1%
OCCCC1CCCCN1Cc1nc(Cc2ccccc2Cl)no1 (stereo not drawn) 4%
CCOC(=O)/C(=N\Nc1cc(Cl)ccc1Cl)N1CCN(C)CC1 -5%
COC(=O)c1c(NC(=O)CN(c2ccc(C)c(C)c2)S(C)(=O)=O)sc2c1CCCC2 -6%
Cc1ccc(S(=O)(=O)N2CCCC2C(=O)OCc2nc3sc(C)c(C)c3c(=O)[nH]2)cc1 (stereo not drawn) -3%
CN(C)c1nc(N)nc(Cn2nnc(-c3ccc(C(F)(F)F)cc3)n2)n1 -5%
CC(=O)N/N=C/c1cc2c(cc1[N+](=O)[O-])OCO2 -2%
O=C(CN1CCN(C(=S)NC2CCCC2)CC1)Nc1ccc(Oc2ccccc2)cc1 -12%
Cc1ccc2nsnc2c1NC(=O)c1ccccc1[N+](=O)[O-] 0%
CC(C)N1CCC(N2CCN(Cc3cccnc3)CC2CCO)CC1 (stereo not drawn) -4%
CCN(CCCNC(=O)CCn1c(=O)[nH]c2ccsc2c1=O)c1ccccc1 1%
O=C(COC(=O)c1ccccc1C(=O)N1CCN(c2ccccc2)CC1)NCc1ccccc1 -3%
O=C(CCCO)N/N=C/c1cc(Br)ccc1O -3%
CC(C)(C)CN1CCNC(=O)C1CC(=O)NC1Cc2ccccc2C1 (stereo not drawn) 1%
COc1ccc(C(=O)N2CCC(C(=O)Nc3ccc(C)cc3)CC2)cc1 -1%
N#Cc1ccc(-c2nc3cc(C#N)c(C#N)cc3nc2-c2ccccc2)cc1C#N 0%
COc1ccc(NC(=S)SC)cc1OC -2%
O=C(N/N=C/c1ccc([N+](=O)[O-])o1)c1cccc(S(=O)(=O)N2CCOCC2)c1 0%
C=CCOC(=O)C1=C[C@@H](c2ccccc2)C[C@@H](OCc2ccc(CO)cc2)O1 0%
CCC(C)(C)NC(=O)CN(C(=O)CCC(=O)Nc1cc(C)ccn1)c1ccc2c(c1)OCCO2 1%
Cn1c(=NC(=O)c2ccc3c(c2)OCCO3)sc2cc(S(C)(=O)=O)ccc21 -1%
Cn1nc(-c2ccccc2)c(CO)c1Sc1ccccc1 -2%
Cc1cc(C)c(S(=O)(=O)N2CCOCC2)cc1C 0%
Cc1cccc(C(=O)N2CCc3c([nH]c4ccccc34)C2CC(C)C)n1 (stereo not drawn) 3%
CN(C)S(=O)(=O)c1ccc2oc(SCC(=O)Nc3ccccc3F)nc2c1 0%
O=C(NNC(=O)c1ccccc1[N+](=O)[O-])Nc1ccccc1C(F)(F)F 0%
Cc1cc(C(=O)NNC(=S)Nc2ccccc2C)cs1 0%
COC(=O)c1ccccc1NC(=O)C1CC(=O)N(c2ccc(OC)cc2)C1 (stereo not drawn) 0%
Cc1noc(C)c1S(=O)(=O)N(C)Cc1ccccc1 -1%
CNCC(O)CN1CCN(c2ccccc2OC)CC1 (stereo not drawn) -1%
Cc1ccc(CCCOC(=O)C[N+]2(C)CCCCC2)cc1 0%
CCOC(=O)NN1C(=O)c2ccccc2NC1c1cccc(O)c1 (stereo not drawn) 0%
CCOC(=O)c1c(/N=C/C2C(=O)CC(C)(C)CC2=O)sc(C)c1C 2%
COc1ccc(Cl)cc1C(=O)NNC(=S)NC1CCCC1 1%
Cc1cc(N2CCOCC2)nc(-c2ccc(Br)cc2)n1 -3%
OCC(O)CN(c1ccccc1)c1ccccc1 (stereo not drawn) -1%
O=C(CNC1CCCCC1)NCC1(c2ccccc2)CCCC1 0%
COCCn1c(Cc2cccn2C)nnc1SCC(=O)Nc1nccs1 2%
COc1cc(CNC2CCCC2)c(Br)cc1OCc1ccccc1 -3%
O=C(NCCN1CCOCC1)c1cc(Sc2cccc(Cl)c2)nc2ccccc12 -3%
CCN1CCN(CC(=O)c2cc(OC)c(OC)c(OC)c2)CC1 -1%
O=C(Cc1ccc(F)cc1)N1CCN=C1SCc1cccc([N+](=O)[O-])c1 -1%
CCN(CC)CCNS(=O)(=O)c1ccc(/C=C/C(=O)O)cc1 -2%
C=CCc1ccc(OCC(O)CN2CCN(Cc3ccccc3)CC2)c(OC)c1 (stereo not drawn) -2%
Cn1c(N)c(C(=O)COC(=O)c2cnc(Cl)c(Cl)c2)c(=O)n(C)c1=O 0%
Cc1ccc(NC(=O)CSc2nnc(CNC(=O)c3ccccc3F)o2)cc1 2%
O=[N+]([O-])c1ccc(N2CCNCC2)cc1NCc1cccnc1 0%
CCOC(=O)c1cc(-c2ccc(F)cc2)n(CC(=O)NCc2ccccn2)c1C 0%
CCOC(=O)N1CCN(CCC(=O)Nc2cc(OC)ccc2OC)CC1 1%
C=CCNC(=O)COC(=O)c1ccccc1C(=O)N(C)C1CCCCC1 0%
COc1ccccc1N1CCN(C(=O)C(=O)N/N=C/c2ccccc2F)CC1 -3%
COc1ccc(C(=O)CSc2nc(C)cc(C)n2)cc1[N+](=O)[O-] -1%
CC(C)Oc1ccc(Cc2n[nH]c(=S)n2Cc2ccccc2)cc1Cl -7%
CC1CCCN(CC(O)COCc2ccccc2)C1 (stereo not drawn) 1%
CCCC(NC(=O)c1ccco1)c1nc2ccccc2[nH]1 (stereo not drawn) -5%
C=CCn1c(SCc2cccc(F)c2)nc2cc(C(=O)N3CCC(C(N)=O)CC3)ccc2c1=O -2%
CN(CCOc1ccccc1)Cc1nc2cc(Cl)ccc2c(=O)[nH]1 0%
CC1CC(C)CN(S(=O)(=O)c2ccc(C(=O)NN3CCOCC3)cc2)C1 (stereo not drawn) 1%
COc1ccc2c(c1)C(SCC(=O)NCc1ccccc1)CC(C)(C)O2 (stereo not drawn) -4%
COC(=O)CCNC(=O)c1ccc2[nH]c(C)c(C)c2c1 1%
Cc1ccc(NC(=O)CSc2nnc(COc3ccccc3C)o2)cc1 -1%
COC(=O)CC(=O)N1CCN(c2ccc(Cl)c(Cl)c2)CC1 4%
CSCc1ccc(C(=O)Nc2cc(C)cc(C)c2)cc1 -5%
CCN1CCN(CC(=O)Nc2sc3c(c2C#N)CCC3)CC1 3%
CCOc1cnc(C(=O)NNC(=O)c2ccccc2Br)o1 0%
COc1ccc(-c2csc(NC(=O)COC(=O)c3ccc(Br)o3)n2)cc1 -1%
O=C(CCSc1ccccc1)N1CCN(c2ccccc2F)CC1 -2%
O=C(CCCc1ccccc1)NCc1ccccc1 -1%
COc1cc(/C=C/C2=CC(C)(C)NC(=S)N2)cc(OC)c1OC 0%
CCCCN(CC)C(=O)c1ccccc1Oc1ccccc1 -2%
